Measured values as given in PubChem BioAssay (NCATS).
Records with an inconclusive call do not appear. The source made the active and inactive calls. The call rests on the fitted dose curve; in most records, active means well fitted curve in the direction sought with a large enough effect; inconclusive means small, poorly fitted or top-dose-only effect, or another doubt; inactive means no such curve, though single readings can be large; an effect the other way counts as inactive or inconclusive.

Tests used:
[1] = MultiTox-Fluor Cytotoxicity Assay - LYMP1-003 - Live Cells (AID 962);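 further: cells exposed to compound for 16 hours at 37 °C; cytotoxic hits lower the live-cell protease signal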
Method in brief: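 Live-cell protease activity (GF-AFC substrate, 405/510 nm, 60 min at room temperature) after 16 h, 37 C compound exposure of human lymphoblastoid LYMP1-003 cells; concentration-response fitted to the Hill equation for AC50.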

[2] = Cell Viability - LYMP1-003 - Assay at 24 hr (AID 963)
Method in brief: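 Concentration-response qHTS: ATP loss measured by CellTiter-Glo luminescence after 24 h compound exposure at 37 C. Cells were LYMP1-003 human lymphoblastoid, 2500 per well. AC50 derived via standard Hill equation modeling.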

[3] = Cell Viability - LYMP1-003 - Assay at 40 hr (AID 964); further: series mostly up to about 92 µM; nearly all actives have a fitted effect of over 60% in size
Method in brief: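 Viability is taken as cellular ATP, read by CellTiter-Glo luminescence after 40 h of compound exposure at 37 C. Cells: human lymphoblastoid line LYMP1-003 at 2500/well; AC50 values derived by Hill-equation fitting of concentration-response data.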

[4] = Cell Viability - LYMP2-003 (AID 965);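 further: cells exposed to compounds for 24 h before reading; nearly all actives have a fitted effect of over 50% in size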
Method in brief: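 Seed 2500 lymphoblastoid cells/well; incubate 5 hr, 37 C; add compounds; incubate 24 hr, 37 C; add CellTiter-Glo, 30 min RT; read luminescence. AC50 from Hill fit.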

[5] = Cell Viability - LYMP2-004 (AID 966); further: nearly all actives have a fitted effect of over 65% in size
Method in brief: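 AC50 values come from Hill modelling of concentration-dependent loss of intracellular ATP, measured by CellTiter-Glo luminescence. Human LYMP2-004 lymphoblastoid cells (2500/well) were exposed to compound for 24 h at 37 C.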

[6] = Cell Viability - LYMP2-005 (AID 967); further: series mostly up to about 92 µM
Method in brief: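 Acute cytotoxicity is scored as a concentration-dependent drop in intracellular ATP in human lymphoblastoid LYMP2-005 cells after 24 h compound treatment. ATP is quantified by luciferase luminescence, and AC50 is derived by Hill-equation modelling.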

[7] = Cell Viability - LYMP2-009 (AID 968); further: series mostly up to about 92 µM; nearly all actives have a fitted effect of over 55% in size
[8] = Cell Viability - LYMP2-011 (AID 969); further: nearly all actives have a fitted effect of over 60% in size
Method in brief: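 Cytotoxicity qHTS with ATP content as read-out: lymphoblastoid cells (2500/well) exposed to compound for 24 h at 37 C, then luciferase luminescence measured. Concentration-response data fitted with the standard Hill equation to give AC50.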

[9] = Cell Viability - LYMP2-013 (AID 970); further: series mostly up to about 92 µM; nearly all actives have a fitted effect of over 55% in size
Method in brief: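 qHTS cytotoxicity: ATP-dependent luminescence (CellTiter-Glo, 30 min room temperature) read after 24 h compound exposure at 37 C of 2500 LYMP2-013 lymphoblastoid cells per well. Concentration-response fitted with Hill equation to give AC50.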

[10] = Cell Viability - LYMP2-015 (AID 971); further: nearly all actives have a fitted effect of over 55% in size
Method in brief: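 Cytotoxicity readout: decrease in intracellular ATP (CellTiter-Glo luminescence) in 2500 LYMP2-015 lymphoblastoid cells/well after 24 h compound exposure at 37 C. Concentration-response data fitted with the standard Hill equation to give AC50.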

[11] = Cell Viability - LYMP2-017 (AID 972); further: series mostly up to about 92 µM; nearly all actives have a fitted effect of over 55% in size
Method in brief: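 CellTiter-Glo luminescence (cellular ATP, 30 min RT) measured cytotoxicity after 24 hr compound treatment at 37 C. Cells were a human lymphoblastoid line, LYMP2-017, plated at 2500/well and incubated 5 hr first; concentration-response fitted with Hill equation for AC50.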

[12] = Cell Viability - LYMP2-019 (AID 973); further: nearly all actives have a fitted effect of over 55% in size
Method in brief: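 AC50 values come from Hill-equation fits of luminescent intracellular ATP (CellTiter-Glo, 30 min, room temperature) following 24 h compound exposure at 37 C. Cells: LYMP2-019 lymphoblastoid line, 2500 per well, in complete culture medium.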

[13] = Cell Viability - LYMP2-021 (AID 974); further: nearly all actives have a fitted effect of over 55% in size
Method in brief: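 AC50 values come from Hill-equation fits to CellTiter-Glo luminescence (ATP content), read after 24 hour compound exposure at 37 C of 2500 LYMP2-021 lymphoblastoid cells/well; tetraoctylammonium bromide as positive control.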

[14] = Cell Viability - LYMP2-023 (AID 975)
Method in brief: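 Intracellular ATP, read by CellTiter-Glo luminescence, reports viability after 24 hr compound exposure at 37 C. 2500 lymphoblastoid cells/well (LYMP2-023) seeded 5 hr beforehand; Hill fits give AC50; positive control tetraoctylammonium bromide.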

[15] = Cell Viability - LYMP2-025 (AID 976); further: series mostly up to about 92 µM
Method in brief: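 Cytotoxicity read as loss of intracellular ATP (luciferase luminescence) after 24 h compound treatment at 37 C. Uses LYMP2-025 lymphoblastoid cells in 1536-well format; Hill-equation modelling gives AC50; tetraoctylammonium bromide as positive control.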

[16] = Cell Viability - LYMP2-002 (AID 977); further: series mostly up to about 92 µM
Method in brief: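 Human lymphoblastoid cells (2500/well) in complete medium were preincubated 5 hr at 37 C, then exposed to compounds for 24 hr at 37 C. Intracellular ATP was read by CellTiter-Glo luminescence; AC50 came from Hill-equation concentration-response fits.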

[17] = Cell Viability - LYMP2-006 (AID 978); further: series mostly up to about 92 µM; nearly all actives have a fitted effect of over 60% in size
Method in brief: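 Cells are seeded at 2500 per well and rested 5 hr at 37 C. Compounds are added across a concentration series for 24 hr at 37 C, after which ATP is quantified by luciferase luminescence.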

[18] = Cell Viability - LYMP2-007 (AID 979);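 further: cells exposed to compound for 24 h before reading; nearly all actives have a fitted effect of over 60% in size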
Method in brief: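 AC50 values come from Hill-equation fits of luminescent intracellular ATP (CellTiter-Glo, 30 min, room temperature) following 24 h compound exposure at 37 C. Cells: LYMP2-007 lymphoblastoid line, 2500 per well, in complete culture medium.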

[19] = Cell Viability - LYMP2-008 (AID 980); further: nearly all actives have a fitted effect of over 60% in size
Method in brief: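 Cytotoxicity determined from ATP-dependent luciferase luminescence (CellTiter-Glo) following 24 h compound exposure of human lymphoblastoid LYMP2-008 cells at 37 C. Concentration-response data fitted to the Hill equation to give AC50.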

[20] = Cell Viability - LYMP2-010 (AID 981); further: nearly all actives have a fitted effect of over 55% in size
Method in brief: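 CellTiter-Glo ATP luminescence measured cytotoxicity after 24 h compound exposure at 37 C. LYMP2-010 cells were seeded at 2500/well, with tetraoctylammonium bromide as control; concentration-response curves gave AC50 values by the Hill equation.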

Measured: outcome

Cc1cc(O)c2c(c1)C(=O)c1cccc(O)c1C2=O
inactive: all assays above
